PubChem BioAssay (Tox21)
Results filed as inconclusive are left out. The source made the active and inactive calls. Unless noted, calls come from the whole dose curve; as a rule, active = well fitted curve in the direction sought with a large enough effect in the repeat runs; inconclusive = weak or mixed curves; inactive = no such curve, though single readings can be large; an effect the other way counts as inactive or inconclusive.

How the values were obtained:
[1] = qHTS assay to identify small molecule antagonists of the thyroid receptor (TR) signaling pathway - cell viability counter screen (AID 743064); note: nearly all actives have a fitted effect of over 50% in size
Method in brief: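 Fluorescence from CellTiter-Fluor, added after 23.5 h exposure at 37 °C, reported viability of GH3.TRE-Luc cells co-treated with compound and 1 nM T3. Measured in the same wells as the luciferase TR readout.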

[2] = qHTS assay to identify small molecule antagonists of the thyroid receptor (TR) signaling pathway (AID 743065); note: series mostly up to about 70 µM; nearly all actives have a fitted effect of over 55% in size
Method in brief: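 Antagonism measured as loss of luciferase signal in GH3 cells stably carrying a TRE-luciferase reporter, co-treated with compound and T3 (1 nM final) for 23.5 h at 37 C. Viability was read in the same well by CellTiter-Fluor.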

[3] = system: thyroid hormone receptor (rat, GH3 cells); assay: qHTS assay to identify small molecule agonists of the thyroid receptor (TR) signaling pathway (AID 743066; calls by dose curve)
[4] = qHTS assay to identify small molecule antagonists of the estrogen receptor alpha (ER-alpha) signaling pathway - cell viability counter screen (AID 743074; calls by dose curve;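 note: HEK293 cells carrying ER-alpha-UAS-bla reporter stimulated with 17beta-estradiol; nearly all actives have a fitted effect of over 45% in size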)
[5] = qHTS assay to identify small molecule antagonists of the estrogen receptor alpha (ER-alpha) signaling pathway using the BG1 cell line - cell viability counter screen (AID 743081);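 note: compound given together with 17beta-estradiol as the ER stimulus; series mostly up to about 70 µM; nearly all actives have a fitted effect of over 45% in size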
Aromatase (Homo sapiens) = Aromatase (Homo sapiens) (UniProt P11511); assay: qHTS assay to identify aromatase inhibitors (AID 743083); note: series mostly up to about 70 µM; nearly all actives have a fitted effect of over 55% in size
[6] = qHTS assay to identify aromatase inhibitors - cell viability counter screen (AID 743084);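 note: cells stimulated with testosterone during compound exposure; nearly all actives have a fitted effect of over 55% in size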
[7] = biological target: Aryl hydrocarbon receptor (Homo sapiens) (UniProt P35869); assay: qHTS assay to identify small molecule that activate the aryl hydrocarbon receptor (AhR) signaling pathway (AID 743085);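 note: HG2L7.5c1 human HepG2 liver cells with stably integrated DRE-driven firefly reporter; series mostly up to about 70 µM; nearly all actives have a fitted effect of over 15% in size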
Method in brief: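 Cell line HG2L7.5c1 (human hepatoma, 20× DRE-luc). Plated, 5 h 37C, compound/DMSO added, 24 h 37C. CellTiter-Fluor 30 min 37C → fluorescence; then ONE-Glo 30 min RT → luminescence.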

[8] = biological target: Peroxisome proliferator-activated receptor gamma (Homo sapiens) (UniProt P37231); assay: qHTS assay to identify small molecule agonists of the peroxisome proliferator-activated receptor gamma (PPARg) signaling pathway (AID 743094; active = well fitted activation curve with a large enough effect in the signal ratio in the repeat runs, not every such curve was filed as active; the % refers to the signal ratio)
Method in brief: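 Following 5 h plating at 37C, PPARg-bla HEK293H cells receive compound or DMSO for 17 h; fluorescence intensity is recorded after LiveBLAzer B/G loading for 1 h at room temperature.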

[9] = biological target: Peroxisome proliferator-activated receptor gamma (Homo sapiens) (UniProt P37231); assay: qHTS assay to identify small molecule antagonists of the peroxisome proliferator-activated receptor gamma (PPARg) signaling pathway (AID 743191; calls by dose curve; note: series mostly up to about 63 µM; nearly all actives have a fitted effect of over 30% in size)
Method in brief: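 Beta-lactamase reporter under UAS control in HEK293H PPARg-bla cells; compound treatment 17 h at 37C. Read-out: fluorescence intensity after 1 h room-temperature incubation with LiveBLAzer B/G FRET substrate.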

[10] = qHTS assay to identify small molecule antagonists of the peroxisome proliferator-activated receptor gamma (PPARg) signaling pathway - cell viability counter screen (AID 743194); note: nearly all actives have a fitted effect of over 55% in size
Method in brief: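 Viability was measured as CellTiter-Glo luminescence in GeneBLAzer PPARg UAS-bla HEK293H cells. These cells had been exposed 17 h at 37 C to compounds together with rosiglitazone at 50 nM final, with the beta-lactamase readout taken in the same wells.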

[11] = qHTS assay for small molecule agonists of the antioxidant response element (ARE) signaling pathway (AID 743202; active = well fitted activation curve with a large enough effect in the signal ratio in the repeat runs, not every such curve was filed as active; the % refers to the signal ratio)
Method in brief: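 Quantitative high-throughput format in HepG2 cells bearing an integrated ARE-beta-lactamase reporter. Compound exposure lasted 16 h at 37 C, and fluorescence was read 2 h after adding LiveBLAzer B/G substrate at room temperature.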

[12] = qHTS assay for small molecule agonists of the antioxidant response element (ARE) signaling pathway - cell viability counter screen (AID 743203; calls by dose curve; note: nearly all actives have a fitted effect of over 55% in size)
Method in brief: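 Compounds in DMSO were pinned onto ARE-bla HepG2 cells plated 5 hrs earlier at 2,000 cells/well. Sixteen hours later at 37C/5% CO2, CellTiter-Glo was added and luminescence measured after 30 min at room temperature.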

[13] = qHTS assay for small molecule activators of the heat shock response signaling pathway - cell viability counter screen (AID 743209); note: nearly all actives have a fitted effect of over 50% in size
Method in brief: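 Counter screen for cytotoxicity in HeLa HSE-bla reporter cells. Treatment was 5 h at 37 C; viability was detected by luminescent ATP assay (CellTiter-Glo) in the same wells as the beta-lactamase read.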

[14] = qHTS assay for small molecule activators of the heat shock response signaling pathway (AID 743210; active = well fitted activation curve with a large enough effect in the signal ratio in the repeat runs, with a control signal flat, not every such curve was filed as active; the % refers to the signal ratio;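 note: HeLa cells with beta-lactamase reporter driven by heat shock elements; series mostly up to about 63 µM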)
Method in brief: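 HeLa HSE-bla cells, overnight plating; cpd in DMSO 5 h, 37 C; LiveBLAzer B/G FRET substrate 2.5 h RT; fluorescence intensity read.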

[15] = qHTS assay to identify small molecule that activate the aryl hydrocarbon receptor (AhR) signaling pathway - cell viability counter screen (AID 743086);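 note: HepG2 liver cells carrying the AhR DRE luciferase reporter; series mostly up to about 70 µM; nearly all actives have a fitted effect of over 45% in size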
Method in brief: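 Cytotoxicity counter screen: CellTiter-Fluor signal (30 min, 37 C) in 4000 HepG2 cells/well carrying the DRE-luciferase reporter, following 24 h compound exposure at 37 C.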
% is set by controls: 0 for no effect and ±100 for the full control effect.

Aryl hydrocarbon receptor (Homo sapiens), sequence (P35869 whole entry, looked up): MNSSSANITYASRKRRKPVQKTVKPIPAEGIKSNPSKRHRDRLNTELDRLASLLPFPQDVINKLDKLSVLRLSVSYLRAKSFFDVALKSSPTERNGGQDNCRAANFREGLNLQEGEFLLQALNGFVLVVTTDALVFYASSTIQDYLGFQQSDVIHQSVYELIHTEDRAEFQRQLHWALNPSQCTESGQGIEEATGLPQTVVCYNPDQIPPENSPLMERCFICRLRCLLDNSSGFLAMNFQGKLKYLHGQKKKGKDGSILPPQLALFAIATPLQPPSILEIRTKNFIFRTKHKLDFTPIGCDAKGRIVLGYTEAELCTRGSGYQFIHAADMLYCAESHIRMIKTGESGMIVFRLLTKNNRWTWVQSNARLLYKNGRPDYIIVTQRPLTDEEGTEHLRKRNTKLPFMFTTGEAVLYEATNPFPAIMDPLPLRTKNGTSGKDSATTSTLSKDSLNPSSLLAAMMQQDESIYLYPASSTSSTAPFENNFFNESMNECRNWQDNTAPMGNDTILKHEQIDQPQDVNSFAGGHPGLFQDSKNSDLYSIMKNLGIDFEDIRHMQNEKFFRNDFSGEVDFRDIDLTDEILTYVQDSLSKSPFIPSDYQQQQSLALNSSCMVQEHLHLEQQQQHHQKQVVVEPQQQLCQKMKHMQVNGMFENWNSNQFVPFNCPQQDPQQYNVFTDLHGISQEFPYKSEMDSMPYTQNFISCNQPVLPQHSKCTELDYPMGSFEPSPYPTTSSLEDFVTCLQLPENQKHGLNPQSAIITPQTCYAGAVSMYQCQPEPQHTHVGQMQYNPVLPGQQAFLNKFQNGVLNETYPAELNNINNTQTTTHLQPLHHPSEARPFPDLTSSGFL
Peroxisome proliferator-activated receptor gamma (Homo sapiens), sequence (P37231 whole entry, looked up): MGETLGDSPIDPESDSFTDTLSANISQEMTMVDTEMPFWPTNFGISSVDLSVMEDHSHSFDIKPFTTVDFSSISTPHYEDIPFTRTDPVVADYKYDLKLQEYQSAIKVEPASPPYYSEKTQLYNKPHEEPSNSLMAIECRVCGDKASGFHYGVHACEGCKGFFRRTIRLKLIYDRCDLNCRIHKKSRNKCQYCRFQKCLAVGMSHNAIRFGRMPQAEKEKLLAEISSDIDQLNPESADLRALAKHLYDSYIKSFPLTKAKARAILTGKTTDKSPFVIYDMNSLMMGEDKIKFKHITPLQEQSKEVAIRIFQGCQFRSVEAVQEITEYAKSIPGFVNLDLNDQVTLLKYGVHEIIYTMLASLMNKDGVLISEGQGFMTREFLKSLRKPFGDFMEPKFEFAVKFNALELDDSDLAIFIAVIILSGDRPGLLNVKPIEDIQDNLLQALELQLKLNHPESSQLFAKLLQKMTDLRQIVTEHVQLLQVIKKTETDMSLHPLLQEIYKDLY
Aromatase (Homo sapiens), sequence (P11511 whole entry, looked up): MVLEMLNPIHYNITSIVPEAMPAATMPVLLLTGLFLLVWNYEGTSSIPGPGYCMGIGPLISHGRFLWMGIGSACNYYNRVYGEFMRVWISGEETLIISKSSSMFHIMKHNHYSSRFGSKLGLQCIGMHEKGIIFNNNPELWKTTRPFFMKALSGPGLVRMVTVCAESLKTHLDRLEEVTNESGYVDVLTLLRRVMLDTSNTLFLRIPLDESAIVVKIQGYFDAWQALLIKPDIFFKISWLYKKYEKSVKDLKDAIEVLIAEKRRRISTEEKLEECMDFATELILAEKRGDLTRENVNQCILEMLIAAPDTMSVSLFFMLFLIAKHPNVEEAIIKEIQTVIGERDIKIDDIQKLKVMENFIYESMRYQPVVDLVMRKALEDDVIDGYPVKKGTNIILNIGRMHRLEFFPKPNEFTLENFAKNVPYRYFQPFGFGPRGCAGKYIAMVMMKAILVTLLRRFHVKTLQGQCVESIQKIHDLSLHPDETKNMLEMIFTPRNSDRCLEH

CC(C)COC(=O)CCCCC(=O)OCC(C)C
inactive: Potency [1] | Potency [2] | Potency [3] | Potency [4] | outcome [5] | outcome (Aromatase (Homo sapiens)) | Potency [6] | Potency [7] | outcome [8] | Potency [9] | outcome [10] | Potency [11] | outcome [12] | outcome [13] | outcome [14]

Cc1ccccc1N1CCN(CCc2nnc3n2CCCC3)CC1
inactive: Potency [1] | Potency [2] | Potency [3] | Potency [4] | outcome [5] | outcome (Aromatase (Homo sapiens)) | Potency [6] | Potency [15] | outcome [8] | Potency [9] | outcome [10] | Potency [11] | outcome [12] | outcome [13] | outcome [14]

CNCc1ccccc1
inactive: Potency [1] | Potency [2] | Potency [3] | Potency [4] | outcome [5] | outcome (Aromatase (Homo sapiens)) | Potency [6] | Potency [15] | outcome [8] | Potency [9] | outcome [10] | Potency [11] | outcome [12] | outcome [14]

C=C(C)C(=O)OC1CC(C)CC(C)(C)C1 (centres undefined)
inactive: Potency [1] | Potency [2] | Potency [3] | Potency [4] | outcome [5] | outcome (Aromatase (Homo sapiens)) | Potency [6] | Potency [7] | Potency [15] | outcome [8] | Potency [9] | outcome [10] | outcome [12] | outcome [13]

BrC/C=C/CBr
inactive: Potency [1] | Potency [2] | Potency [3] | Potency [4] | outcome [5] | outcome (Aromatase (Homo sapiens)) | Potency [6] | Potency [7] | Potency [15] | outcome [8] | Potency [9] | outcome [10] | outcome [13] | outcome [14]

O=C1c2ccccc2-c2ccccc21
inactive: Potency [1] | Potency [2] | Potency [3] | Potency [4] | outcome [5] | outcome (Aromatase (Homo sapiens)) | Potency [6] | Potency [7] | Potency [15] | outcome [8] | Potency [9] | outcome [10] | Potency [11] | outcome [12] | outcome [13] | outcome [14]

C=C[C@@H](C)CCC=C(C)C
inactive: Potency [1] | Potency [2] | Potency [3] | Potency [4] | outcome [5] | outcome (Aromatase (Homo sapiens)) | Potency [6] | Potency [7] | Potency [15] | outcome [8] | Potency [9] | outcome [10] | Potency [11] | outcome [12] | outcome [13] | outcome [14]

CN(C)CCCNCCC#N
inactive: Potency [1] | Potency [2] | Potency [3] | Potency [4] | outcome [5] | outcome (Aromatase (Homo sapiens)) | Potency [6] | Potency [7] | Potency [15] | outcome [8] | Potency [9] | outcome [10] | Potency [11] | outcome [12] | outcome [13] | outcome [14]

O=CO
inactive: activity change, negative = cytotoxic [1] -0.961% [at 8.44 µM] | activity, negative = inhibition [2] -3.91% [at 8.44 µM] | activation [3] 0.246% [at 8.08 µM] | activity, negative = cytotoxicity [4] 6.52% [at 6.72 µM] | activity change, negative = cytotoxicity [5] 0.807% [at 8.47 µM] | activity, negative = inhibition (Aromatase (Homo sapiens)) 10.9% [at 8.47 µM] | activity change, negative = cytotoxicity [6] -4.37% [at 8.47 µM] | activation [7] 0.579% [at 8.47 µM] | viability change, negative = cytotoxic [15] -0.0332% [at 8.47 µM] | activity change, negative = cytotoxicity [10] 15.3% [at 5.95 µM] | activation [11] -2.02% [at 8.36 µM] | viability change, negative = cytotoxic [12] -3% [at 8.36 µM] | activity change, negative = cytotoxicity [13] 8.14% [at 5.95 µM] | activation [14] -1.54% [at 5.95 µM]

Nc1cc(S(=O)(=O)O)ccc1S(=O)(=O)O
inactive: Potency [1] | Potency [2] | Potency [3] | Potency [4] | outcome [5] | outcome (Aromatase (Homo sapiens)) | Potency [6] | Potency [7] | Potency [15] | outcome [8] | Potency [9] | outcome [10] | outcome [12] | outcome [13] | outcome [14]

COCCOCCOCCOC
inactive: Potency [1] | Potency [2] | Potency [3] | Potency [4] | outcome [5] | outcome (Aromatase (Homo sapiens)) | Potency [6] | Potency [7] | outcome [8] | Potency [9] | outcome [10] | Potency [11] | outcome [13]

Cc1ccc(S(=O)(=O)NC(=O)NC2CCCCCCC2)cc1
inactive: Potency [1] | Potency [2] | Potency [3] | Potency [4] | outcome [5] | outcome (Aromatase (Homo sapiens)) | Potency [6] | Potency [7] | Potency [15] | outcome [10] | Potency [11] | outcome [12] | outcome [13] | outcome [14]

CCCC(C)CC (centres undefined)
inactive: Potency [1] | Potency [2] | Potency [3] | Potency [4] | outcome [5] | outcome (Aromatase (Homo sapiens)) | Potency [6] | Potency [7] | Potency [15] | outcome [8] | Potency [9] | outcome [10] | Potency [11] | outcome [12] | outcome [13] | outcome [14]

Cn1c(=O)c2c(ncn2CC2OCCO2)n(C)c1=O
inactive: Potency [1] | Potency [2] | Potency [3] | Potency [4] | outcome [5] | outcome (Aromatase (Homo sapiens)) | Potency [6] | Potency [7] | Potency [15] | outcome [8] | outcome [10] | Potency [11] | outcome [12] | outcome [13] | outcome [14]

CCC(=O)OCCC(C)CCC=C(C)C (centres undefined)
inactive: Potency [1] | Potency [2] | Potency [3] | Potency [4] | outcome [5] | outcome (Aromatase (Homo sapiens)) | Potency [6] | Potency [7] | Potency [15] | outcome [8] | Potency [9] | outcome [10] | outcome [12] | outcome [13] | outcome [14]

NS(=O)(=O)c1cc2c(cc1Cl)NC(C(Cl)Cl)NS2(=O)=O (centres undefined)
inactive: Potency [1] | Potency [2] | Potency [3] | Potency [4] | outcome [5] | outcome (Aromatase (Homo sapiens)) | Potency [6] | Potency [7] | Potency [15] | outcome [8] | outcome [10] | outcome [13] | outcome [14]

CCCCCCCCCCCCCCCCI
inactive: Potency [1] | Potency [2] | Potency [3] | Potency [4] | outcome [5] | outcome (Aromatase (Homo sapiens)) | Potency [6] | Potency [7] | Potency [15] | outcome [8] | Potency [9] | outcome [10] | Potency [11] | outcome [13]
